The nature of assay [1]: Quantitative High-Throughput drug screen in 47 multiple myeloma cell lines against the NCATS MIPE library collection: EJM_DSMZ cell viability assay (AID 1918926; note: nearly all actives have a fitted effect of over 30% in size). The essentials:
(§1)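 Luminescent ATP measurement with CellTiter-Glo gives viability, scaled between DMSO-only wells (100%) and media-only wells (0%). Cells, 500 per well, faced library compounds for 48 hours at 37C.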

Assay [2] is described as follows: Quantitative High-Throughput drug screen in 47 multiple myeloma cell lines against the NCATS MIPE library collection: AMO1_DSMZ cell viability assay (AID 1918927; note: nearly all actives have a fitted effect of over 30% in size). The essentials:
as §1

Assay [3] is described as follows: Quantitative High-Throughput drug screen in 47 multiple myeloma cell lines against the NCATS MIPE library collection: ARP1_JJKsccF8 cell viability assay (AID 1918928; note: nearly all actives have a fitted effect of over 40% in size). In a few lines:
(§2)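 500 cells/well; MIPE 4.0 library pinned in; 48 h, 37 °C, 5% CO2; CellTiter-Glo ATP luminescence. Controls: DMSO = 100% viability, medium only = 0%.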

Assay [4] in a line: Quantitative High-Throughput drug screen in 47 multiple myeloma cell lines against the NCATS MIPE library collection: ARD_JJKsccE7 cell viability assay (AID 1918929). The essentials: as §1
A short description of assay [5]: Quantitative High-Throughput drug screen in 47 multiple myeloma cell lines against the NCATS MIPE library collection: Karpas620_DSMZ cell viability assay (AID 1918959). Note: nearly all actives have a fitted effect of over 30% in size. The essentials: (§3)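 We plated 500 myeloma cells per well, pinned in MIPE 4.0 compounds, and incubated for 48 hours at 37C. ATP was then quantified with CellTiter-Glo, with DMSO and media-only wells defining 100% and 0%.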

Assay [6] in a line: Quantitative High-Throughput drug screen in 47 multiple myeloma cell lines against the NCATS MIPE library collection: Karpas417_ECACC cell viability assay (AID 1918961). The settings on record: Karpas417 myeloma viability, CellTiter-Glo ATP luminescence, 48 h; viability (% of DMSO): at 45.8 µM (top of the series). In a few lines:
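Viability readout: CellTiter-Glo luminescence following 5 min room-temperature incubation with reagent. Prior exposure: 48 h, 37C, humidified 5% CO2, 500 cells per well.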
A general note: In ATP-based viability assays light output follows the ATP content of the culture.

Assay [7] is described as follows: Quantitative High-Throughput drug screen in 47 multiple myeloma cell lines against the NCATS MIPE library collection: JIM3_ECACC cell viability assay (AID 1918963; note: nearly all actives have a fitted effect of over 35% in size). The essentials: as §3
Assay [8] is described as follows: Quantitative High-Throughput drug screen in 47 multiple myeloma cell lines against the NCATS MIPE library collection: JIM1_ECACC cell viability assay (AID 1918964). The essentials:
as §1

The nature of assay [9]: Quantitative High-Throughput drug screen in 47 multiple myeloma cell lines against the NCATS MIPE library collection: KMM1_JCRB cell viability assay (AID 1918960). Note: nearly all actives have a fitted effect of over 30% in size. The essentials: as §2
Assay [10] can be described thus: Quantitative High-Throughput drug screen in 47 multiple myeloma cell lines against the NCATS MIPE library collection: KHM11_PLB cell viability assay (AID 1918962). Note: nearly all actives have a fitted effect of over 35% in size. The essentials:
as §3

Experimental findings from PubChem BioAssay (NCATS) are described below.

Records with an inconclusive call do not appear. Active and inactive are the calls of the source. Calls come from the whole dose curve; as a rule, active = well fitted curve in the direction sought with a large enough effect; inconclusive = small, poorly fitted or top-dose-only effect, or another doubt; inactive = no such curve, though single readings can be large; an effect the other way counts as inactive or inconclusive.
Potency is the fitted concentration of half-maximal effect.

Consider `Nc1ncnc2c1ncn2[C@@H]1O[C@@H](CO)[C@H](O)[C@H]1O`, for which the Potency entry in assay [1], in assay [2], in assay [3], in [4], in [5] and in assay [6] was “inactive” each time. In addition, the Potency entry in assay [7] and in assay [8] was “inactive” throughout.

With `CC#CCn1c(N2CCC[C@@H](N)C2)nc2c1c(=O)n(Cc1nc(C)c3ccccc3n1)c(=O)n2C`, the Potency result in assay [1], in [2], in [4], in [5], in assay [9] and in [10] was “inactive” in each case. Besides, the Potency in assay [3] was 2.96 µM (active).

Consider `COc1ccc(-c2nc(N3CCOCC3)c3sc(CN(C)c4ncc(C(=O)NO)cn4)cc3n2)cn1`, for which the Potency in assay [1] is 0.0042 µM (active); in assay [2] it was 0.001 µM (active); in assay [4], 0.001 µM (active); in assay [5], 0.001 µM (active); in [9] it was 0.001 µM (active); in assay [8], 0.001 µM (active). Moreover, the Potency result in assay [3] was “inactive”.

In the case of `CCC(=O)O[C@]1(C(=O)CO)CC[C@H]2[C@@H]3CCC4=CC(=O)CC[C@]4(C)[C@@H]3CC[C@@]21C`, the Potency entry in assay [1], in assay [2], in assay [5], in [9], in assay [10] and in assay [7] was “inactive” in each case.

In the case of `CC(=Cc1ccccc1)C=C1SC(=S)N(CC(=O)O)C1=O`, the Potency entry in assay [1], in assay [2], in assay [4], in assay [9], in assay [6] and in [10] was “inactive” in each case. Also, the Potency result in assay [7] is “inactive”.

`Nc1ncnc2c1ncn2[C@@H]1O[C@H](CO)C[C@@H]1O`: the Potency entry in assay [1], in [3], in assay [4], in [5], in assay [9] and in [6] was “inactive” in each case.

In the case of `COc1cc(O)c2c(c1)C(=O)c1cc(C)cc(O)c1C2=O`, the Potency entry in assay [1], in [3], in assay [4], in [5], in [9] and in assay [6] was “inactive” each time. In addition, the Potency entry in assay [10] and in assay [7] was “inactive” in each case.

On to `CC(=NNC(=S)N1CCC1)c1ccccn1`, for which the Potency entry in [1], in assay [6] and in assay [7] was “inactive” each time. The Potency in assay [2] and in [4] was 0.001 µM (active) in each case.

As to `CC(C)(C)OC(=O)N[C@H]1CCCCCC=C[C@@H]2C[C@@]2(C(=O)NS(=O)(=O)C2CC2)NC(=O)[C@@H]2C[C@@H](OC(=O)N3Cc4cccc(F)c4C3)CN2C1=O`, the Potency result in assay [1], in assay [2], in [3], in assay [10] and in assay [7] was “inactive” in each case.

As to `COC[C@@H](c1ccc(C(F)(F)F)cc1)N1CCN(C2(C)CCN(C(=O)c3c(C)ncnc3C)CC2)C[C@H]1C`, the Potency result in [1], in assay [3] and in assay [10] was “inactive” each time. Further, the Potency in [2] was 16.6 µM (active).

As for `COc1cccc(-c2cc(=O)c3ccccc3o2)c1N`, the Potency result in assay [1], in assay [4], in assay [5] and in [9] was “inactive” throughout. The Potency in [2] is 16.6 µM (active); in assay [10] it was 5.26 µM (active); in assay [7], 3.72 µM (active).

As for `NC(=O)c1ccc2nc(-c3ccc(Oc4ccc(Cl)cc4)cc3)[nH]c2c1`, the Potency result in [1] is “inactive”. For the same compound, the Potency in assay [2] is 1.48 µM (active); in assay [4] it was 5.9 µM (active); in assay [9], 0.469 µM (active); in assay [6], 0.187 µM (active); in [10] it was 0.0083 µM (active).

For the compound `C[C@H]1[C@H](NC(=O)C(=NOC(C)(C)C(=O)O)c2csc(N)n2)C(=O)N1S(=O)(=O)O`, the Potency result in [1], in [2], in assay [4], in assay [5], in assay [9] and in assay [10] was “inactive” each time. In assay [7], the Potency entry was “inactive”.

Consider `CN[C@@H](C)C(=O)N[C@H]1CN(C(=O)CC(C)C)CC[C@H]2CC[C@@H](C(=O)NC(c3ccccc3)c3ccccc3)N2C1=O`, for which the Potency in assay [1] is 16.6 µM (active); in assay [2], 2.96 µM (active); in assay [4], 7.43 µM (active); in [5], 1.18 µM (active); in [7], 9.35 µM (active).

As for `N#CC(=C(N)Sc1ccccc1N)C(C#N)=C(N)Sc1ccccc1N`, the Potency in assay [1] is 10.5 µM (active); in assay [2], 18.7 µM (active); in [4], 20.9 µM (active); in assay [5] it was 16.6 µM (active); in assay [9], 18.7 µM (active); in assay [10], 0.662 µM (active). Further, in assay [8], the Potency is 16.6 µM (active).

Consider `CS(=O)c1ccc(-c2nc(-c3ccc(F)cc3)c(-c3ccncc3)[nH]2)cc1` (configuration not stated), for which the Potency in [1] is 10.8 µM (active); in [2], 30.3 µM (active); in [4], 42.9 µM (active); in [5], 34 µM (active); in [9], 34 µM (active); in assay [6] it was 3.82 µM (active). In addition, in [8], the Potency was 34 µM (active).

In the case of `O=c1c(-c2ccc(O)cc2)coc2cc(O)ccc12`, the Potency entry in [1], in assay [2], in assay [4], in [9], in assay [6] and in assay [7] was “inactive” each time. Also, in assay [8], the Potency entry is “inactive”.

As for `COc1ccc(-c2cc(=O)c3c(O)cc(O)cc3o2)cc1O`, the Potency in assay [1] is 4.69 µM (active); in assay [2], 5.26 µM (active); in assay [4], 6.62 µM (active); in assay [9], 7.43 µM (active); in assay [10], 10.5 µM (active); in [7] it was 7.43 µM (active). Moreover, the Potency in [8] was 9.35 µM (active).

For `CN1[C@@H]2CCC[C@@H]1CC(NC(=O)c1nn(C)c3ccccc13)C2` (some centres not stated), the Potency entry in assay [1], in assay [2], in assay [5], in assay [9], in assay [10] and in assay [7] was “inactive” in each case.

On to `C=CCc1ccc(O)c(-c2ccc(O)c(CC=C)c2)c1`, for which the Potency is 23.5 µM (active) in assay [1], 23.5 µM (active) in [2] and 26.4 µM (active) in assay [5].

Take `CN(C)C1CCN(C(=O)c2ccc(NC(=O)Nc3nc(N4CCOCC4)nc(N4CCOCC4)n3)cc2)CC1`: the Potency in assay [1] is 0.166 µM (active); in assay [2] it was 1.18 µM (active); in assay [3] it was 0.0166 µM (active); in assay [6], 0.0662 µM (active); in assay [7] it was 0.209 µM (active).

`O=c1cc(-c2ccc(O)cc2)oc2cc(O)cc(O)c12`: the Potency in [1] was 4.18 µM (active); in assay [3], 20.9 µM (active).
